Results filed as inconclusive are left out. A call without a number means that no potency is given here. Activity calls are given as the source filed them. The call rests on the fitted dose curve; in most records, active means well fitted curve in the direction sought with a large enough effect; inconclusive means small, poorly fitted or top-dose-only effect, or another doubt; inactive means no such curve, though single readings can be large; an effect the other way counts as inactive or inconclusive.
Assay: qHTS of pediatric cancer cell lines to identify multiple opportunities for drug repurposing: Primary screen for BT-37 cells (AID 1347094)
Details: BT-37 viability, CellTiter-Glo luminescence, 48 h; series mostly up to 57.3 µM
Summary of the method: (§1)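 Quantitative HTS format: each compound titrated (MIPE 11 points from 0.78 nM, NPC 8 points from 0.59 nM) onto cells plated 5 hours earlier. After 48 h at 37 degrees C, CellTiter-Glo luminescence was recorded.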

SMILES	Potency	activity change, negative = cytotoxic
CN(C)CCN1C(=O)c2ccccc2N(C)c2ccccc21	inactive	–
NCCNc1cccc2ccccc12	inactive	–
CCCCCCCC/C=C\CCCCCCCCN	inactive	–
COc1ccc2c(c1)c1c3n2CCN(C)C3=NCC1	inactive	–
Cc1c(-c2ccccc2)oc2c(C(=O)OCCN3CCCCC3)cccc2c1=O	inactive	–
CC[N+](C)(CC)CCOC(=O)C(O)(c1ccccc1)C1CCCCC1 (configuration not stated)	inactive	–
CC(=O)N[C@@H](CCC(=O)O)C(=O)O	inactive	–
Cc1cc(NS(=O)(=O)c2ccc(N)cc2)nc(C)n1	inactive	–
O=C(O)C1(C(=O)O)CCC1.[NH2-].[NH2-].[Pt+2]	inactive	–
CC1(COc2ccc(CC3SC(=O)NC3=O)cc2)CCCCC1 (configuration not stated)	inactive	–
Cc1ccc(S(=O)(=O)NC(=O)NC2CCCC2)cc1	inactive	–
CCOc1cc(OCC)c(C(=O)CCC(=O)O)cc1OCC	inactive	–
COc1ccc(/C=N/NC(=O)c2ccncc2)cc1OC	inactive	–
N=C(N)N1CCc2ccccc2C1	–	-4.38% [at 6.03 µM] (inactive)
Cc1cc(C)cc(OCC2CNC(=O)O2)c1 (configuration not stated)	inactive	–
CC(C)(C)NC[C@H](O)COc1cccc2c1CCCC2=O	inactive	–
O=C(Nc1cccc(C2=NCCN2)c1)Nc1cccc(C2=NCCN2)c1	inactive	–
CCCCCCCCCCCCCCCCO	inactive	–

SMILES	Potency	activity change, negative = cytotoxic
CCOC(=O)Nc1ccc2c(c1)N(C(=O)CCN1CCOCC1)c1ccccc1S2	inactive	–
NS(=O)(=O)c1cc(C(=O)O)cc(N2CCCC2)c1Oc1ccccc1	inactive	–
CC(CNC1CCCCC1)OC(=O)c1ccccc1 (configuration not stated)	inactive	–
CCCCN1C[C@H](O)[C@@H](O)[C@H](O)[C@H]1CO	inactive	–
Cc1cccc(C)c1NC(=O)CN1CCCCCC1	inactive	–
CCC(Cc1c(I)cc(I)c(N)c1I)C(=O)O (configuration not stated)	inactive	–
CC(C)CCCC(C)N (configuration not stated)	inactive	–
O=C(Nc1ccc([N+](=O)[O-])cc1)Nc1ccc([N+](=O)[O-])cc1	inactive	–
C#C[C@]1(O)CC[C@H]2[C@@H]3CCC4=CC(=O)CC[C@@H]4[C@H]3CC[C@@]21CC	inactive	–
Cc1cccc(C)c1NC(=O)c1ccccc1C(=O)O	inactive	–
CCN(CC)CCOC(=O)C1(c2ccccc2)CCCC1	inactive	–
CC1(C)OC[C@@H]2O[C@@]3(C(=O)O)OC(C)(C)O[C@H]3[C@@H]2O1	inactive	–
CCCCCCCCCCCCCCCC(=O)O	inactive	–
CN1CCN(c2c(F)cc3c(=O)c(C(=O)O)cn4c3c2SCC4)CC1	inactive	–
OC[C@H]1O[C@@H](Oc2ccc(O)cc2)[C@H](O)[C@@H](O)[C@@H]1O	inactive	–
CC(=O)Nc1ccc(CC(=O)O)cc1	inactive	–
Oc1ccccc1C=NCc1ccccc1	inactive	–
CC1CCc2c(N3CCC(O)CC3)c(F)cc3c(=O)c(C(=O)O)cn1c23 (configuration not stated)	inactive	–

Assay: qHTS of pediatric cancer cell lines to identify multiple opportunities for drug repurposing: Primary screen for NB-EBc1 cells (AID 1347095)
Details: NB-EBc1 neuroblastoma viability, CellTiter-Glo luminescence, 48 h; series mostly up to 46 µM
Summary of the method: as §1

SMILES	Potency	activity change, negative = cytotoxic
CN(C)CCN1C(=O)c2ccccc2N(C)c2ccccc21	inactive	–
NCCNc1cccc2ccccc12	inactive	–
CCCCCCCC/C=C\CCCCCCCCN	inactive	–
COc1ccc2c(c1)c1c3n2CCN(C)C3=NCC1	inactive	–
Cc1c(-c2ccccc2)oc2c(C(=O)OCCN3CCCCC3)cccc2c1=O	inactive	–
CC(=O)N[C@@H](CCC(=O)O)C(=O)O	inactive	–
Cc1cc(NS(=O)(=O)c2ccc(N)cc2)nc(C)n1	inactive	–
O=C(O)C1(C(=O)O)CCC1.[NH2-].[NH2-].[Pt+2]	inactive	–
CC1(COc2ccc(CC3SC(=O)NC3=O)cc2)CCCCC1 (configuration not stated)	inactive	–
Cc1ccc(S(=O)(=O)NC(=O)NC2CCCC2)cc1	inactive	–
CCOc1cc(OCC)c(C(=O)CCC(=O)O)cc1OCC	inactive	–
COc1ccc(/C=N/NC(=O)c2ccncc2)cc1OC	inactive	–
N=C(N)N1CCc2ccccc2C1	–	5.74% [at 4.84 µM] (inactive)
Cc1cc(C)cc(OCC2CNC(=O)O2)c1 (configuration not stated)	inactive	–
CC(C)(C)NC[C@H](O)COc1cccc2c1CCCC2=O	inactive	–
O=C(Nc1cccc(C2=NCCN2)c1)Nc1cccc(C2=NCCN2)c1	inactive	–

SMILES	Potency	activity change, negative = cytotoxic
CCCCCCCCCCCCCCCCO	inactive	–
CCOC(=O)Nc1ccc2c(c1)N(C(=O)CCN1CCOCC1)c1ccccc1S2	inactive	–
CC(CNC1CCCCC1)OC(=O)c1ccccc1 (configuration not stated)	inactive	–
CCCCN1C[C@H](O)[C@@H](O)[C@H](O)[C@H]1CO	inactive	–
CCC(Cc1c(I)cc(I)c(N)c1I)C(=O)O (configuration not stated)	inactive	–
CC(C)CCCC(C)N (configuration not stated)	inactive	–
O=C(Nc1ccc([N+](=O)[O-])cc1)Nc1ccc([N+](=O)[O-])cc1	inactive	–
C#C[C@]1(O)CC[C@H]2[C@@H]3CCC4=CC(=O)CC[C@@H]4[C@H]3CC[C@@]21CC	inactive	–
Cc1cccc(C)c1NC(=O)c1ccccc1C(=O)O	inactive	–
CCN(CC)CCOC(=O)C1(c2ccccc2)CCCC1	inactive	–
CC1(C)OC[C@@H]2O[C@@]3(C(=O)O)OC(C)(C)O[C@H]3[C@@H]2O1	inactive	–
CCCCCCCCCCCCCCCC(=O)O	inactive	–
CN1CCN(c2c(F)cc3c(=O)c(C(=O)O)cn4c3c2SCC4)CC1	inactive	–
CC(=O)Nc1ccc(CC(=O)O)cc1	inactive	–
CC1CCc2c(N3CCC(O)CC3)c(F)cc3c(=O)c(C(=O)O)cn1c23 (configuration not stated)	inactive	–

From PubChem BioAssay (NCATS)
